What all share (assay): protein-binding microarray (PBM); PBM: ~300 nM protein, 6 mM HEPES pH 7.8, 80 mM KCl, 0.5 mM EDTA, 0.5 mM EGTA, 6% glycerol, 35 ng/ul poly-dIdC, 1% milk, 1 h, room temperature; Ap Aiptasia and Nv Nematostella (sea anemones) / Co Capsaspora / Aq Amphimedon (sponge) / Dm Drosophila / Hu human; RHD is the Rel homology domain; high values mean tight binding
Details in all cases: dsDNA, one strand shown

Assay [1] addresses T1, GST-Ap-NF-kB RHD (Exaiptasia pallida (Aiptasia), UniProt A0A913YAJ5 2-422).
T1 sequence: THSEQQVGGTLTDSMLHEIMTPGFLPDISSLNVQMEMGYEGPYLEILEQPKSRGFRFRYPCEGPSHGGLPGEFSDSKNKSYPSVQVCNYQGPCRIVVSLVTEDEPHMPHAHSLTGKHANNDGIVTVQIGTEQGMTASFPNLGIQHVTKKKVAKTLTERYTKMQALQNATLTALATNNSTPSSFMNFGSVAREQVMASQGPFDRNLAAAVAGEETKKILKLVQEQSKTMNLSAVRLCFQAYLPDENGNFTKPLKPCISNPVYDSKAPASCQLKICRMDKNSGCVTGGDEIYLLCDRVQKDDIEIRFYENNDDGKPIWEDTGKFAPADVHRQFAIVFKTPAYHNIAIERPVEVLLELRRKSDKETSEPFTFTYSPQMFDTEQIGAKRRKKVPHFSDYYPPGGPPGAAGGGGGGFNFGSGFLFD

Assay [2] addresses T2, GST-Nv-NF-kB (Cys allele) (Nematostella vectensis, UniProt E5G601 2-411).
T2 sequence: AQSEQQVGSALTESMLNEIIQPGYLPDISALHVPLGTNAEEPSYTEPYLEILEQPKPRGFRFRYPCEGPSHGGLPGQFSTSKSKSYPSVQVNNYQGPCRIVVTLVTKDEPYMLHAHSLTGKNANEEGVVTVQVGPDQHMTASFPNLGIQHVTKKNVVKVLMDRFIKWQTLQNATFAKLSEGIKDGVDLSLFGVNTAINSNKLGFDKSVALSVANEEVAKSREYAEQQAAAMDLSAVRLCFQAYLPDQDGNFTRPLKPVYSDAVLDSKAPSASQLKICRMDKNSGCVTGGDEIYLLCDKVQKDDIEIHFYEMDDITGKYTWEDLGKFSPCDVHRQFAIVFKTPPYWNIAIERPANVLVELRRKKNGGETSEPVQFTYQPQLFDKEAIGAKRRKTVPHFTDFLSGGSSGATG

The target in assay [3] is T3, GST-Nv-NF-kB (Ser allele) (Nematostella vectensis, UniProt A7UNT2 2-411).
T3 sequence: T2 sequence with Q21R, C66S, S207N, E215Q, V217A, E225K, A268E, D399E

For assay [4], the target named is T4, GST-Co-NF-kB (Capsaspora owczarzaki, UniProt F1ARL5 200-546).
T4 sequence: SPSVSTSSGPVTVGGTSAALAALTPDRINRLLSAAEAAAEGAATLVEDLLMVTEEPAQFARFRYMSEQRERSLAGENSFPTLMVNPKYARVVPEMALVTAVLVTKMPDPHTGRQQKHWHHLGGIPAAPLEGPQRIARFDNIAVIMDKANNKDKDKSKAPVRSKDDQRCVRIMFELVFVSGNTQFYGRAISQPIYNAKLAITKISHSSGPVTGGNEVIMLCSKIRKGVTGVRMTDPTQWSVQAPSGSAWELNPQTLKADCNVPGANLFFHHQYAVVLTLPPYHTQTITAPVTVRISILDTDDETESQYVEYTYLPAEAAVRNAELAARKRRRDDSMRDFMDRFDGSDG

In assay [5] the target is T5, GST-Dm-Relish (Drosophila melanogaster, UniProt Q94527 99-473).
T5 sequence: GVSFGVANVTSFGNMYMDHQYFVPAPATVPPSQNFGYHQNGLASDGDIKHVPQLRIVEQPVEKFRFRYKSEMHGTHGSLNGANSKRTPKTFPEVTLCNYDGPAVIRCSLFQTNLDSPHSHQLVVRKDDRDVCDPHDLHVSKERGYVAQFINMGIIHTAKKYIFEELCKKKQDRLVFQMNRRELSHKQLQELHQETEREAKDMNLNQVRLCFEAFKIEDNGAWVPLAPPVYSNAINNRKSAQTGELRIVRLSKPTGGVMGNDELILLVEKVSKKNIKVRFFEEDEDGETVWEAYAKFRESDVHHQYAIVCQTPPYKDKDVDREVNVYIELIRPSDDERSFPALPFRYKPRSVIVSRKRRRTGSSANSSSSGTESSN

The target of assay [6] is T6, GST-Aq-NF-kB (Amphimedon queenslandica, UniProt A9Y5G7 2-389).
T6 sequence: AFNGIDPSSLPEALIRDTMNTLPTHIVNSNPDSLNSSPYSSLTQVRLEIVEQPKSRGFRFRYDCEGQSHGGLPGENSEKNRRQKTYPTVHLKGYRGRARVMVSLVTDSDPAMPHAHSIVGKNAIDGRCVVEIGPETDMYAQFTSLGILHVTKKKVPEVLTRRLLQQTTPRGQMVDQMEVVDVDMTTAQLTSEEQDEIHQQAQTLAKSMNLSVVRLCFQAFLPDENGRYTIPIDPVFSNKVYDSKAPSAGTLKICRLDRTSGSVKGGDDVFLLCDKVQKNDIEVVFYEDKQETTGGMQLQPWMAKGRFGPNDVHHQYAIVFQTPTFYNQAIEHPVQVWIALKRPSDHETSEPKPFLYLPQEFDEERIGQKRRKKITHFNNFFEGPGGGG

Substitutions are numbered along the chain they refer to.

For 23 sequences, binding signal results are on record in PMC5700166.

Turning to “CCGATTAACATCACGGGGGGAAATGATGTTAATCGGGTCTTGATTCGCTTGACGCTGCTG”, the binding signal in assay [1] came out at 6.31 z-score; in assay [2], 6.61 z-score; in assay [3] it was 7.51 z-score; in assay [4] it was 11.2 z-score; in assay [5], 4.78 z-score; in assay [6] it was 5.52 z-score.
In the case of “CCGATTAACATCACTCTTTCCCCTGATGTTAATCGGGTCTTGATTCGCTTGACGCTGCTG”, the binding signal amounted to 4.86 z-score in assay [1]; 5.44 z-score in assay [2]; 7.19 z-score in assay [3]; 6.1 z-score in assay [4]; 1.95 z-score in assay [5]; 4.18 z-score in assay [6].
Turning to “CCGATTAACATCAAATTTTTCCCTGATGTTAATCGGGTCTTGATTCGCTTGACGCTGCTG”, the binding signal in assay [1] came to 3.81 z-score; in assay [2], 6.06 z-score; in assay [3] it was 8.21 z-score; in assay [4], 6.81 z-score; in assay [5], 2.35 z-score; in assay [6], 4.92 z-score.
With “CCGATTAACATCAAGGGAAAATATGATGTTAATCGGGTCTTGATTCGCTTGACGCTGCTG”, the binding signal in assay [1] is 3.77 z-score; in assay [2], 7.5 z-score; in assay [3], 8.19 z-score; in assay [4], 4.43 z-score; in assay [5], 1.66 z-score; in assay [6] it was 4.44 z-score.
As for “CCGATTAACATCAACCCCCCCCTTGATGTTAATCGGGTCTTGATTCGCTTGACGCTGCTG”, the binding signal in assay [1] was 4.76 z-score; in assay [2], 4 z-score; in assay [3] it was 3.93 z-score; in assay [4], 5.09 z-score; in assay [5] it was 4.91 z-score; in assay [6] it was 4.47 z-score.
Regarding “CCGATTAACATCACCTATTCCCCTGATGTTAATCGGGTCTTGATTCGCTTGACGCTGCTG”, the binding signal in assay [1] is 5.73 z-score; in assay [2] it was 5.93 z-score; in assay [3], 7.28 z-score; in assay [4] it was 5.72 z-score; in assay [5] it was 2.23 z-score; in assay [6] it was 4.27 z-score.
In the case of “CCGATTAACATCACCATTTTCCCTGATGTTAATCGGGTCTTGATTCGCTTGACGCTGCTG”, the binding signal was determined as 3.46 z-score in assay [1]; 4.65 z-score in assay [2]; 7.17 z-score in assay [3]; 3.65 z-score in assay [4]; 1.32 z-score in assay [5]; 3.42 z-score in assay [6].
As to “CCGATTAACATCAAATTCCCACGTGATGTTAATCGGGTCTTGATTCGCTTGACGCTGCTG”, the binding signal in assay [1] came to 2.06 z-score; in assay [2], 3.63 z-score; in assay [3], 3.63 z-score; in assay [4], 2.77 z-score; in assay [5], 3.95 z-score; in assay [6], 2.61 z-score.
For “CCGATTAACATCAAAAGTTTCCCTGATGTTAATCGGGTCTTGATTCGCTTGACGCTGCTG”, the binding signal in assay [1] was 5.05 z-score; in assay [2] it was 7.19 z-score; in assay [3], 6.7 z-score; in assay [4], 6.99 z-score; in assay [5], 4.85 z-score; in assay [6], 7 z-score.
In the case of “CCGATTAACATCAGGGGATTAAATGATGTTAATCGGGTCTTGATTCGCTTGACGCTGCTG”, the binding signal is 4.91 z-score in assay [1]; 6.29 z-score in assay [2]; 7.01 z-score in assay [3]; 3.71 z-score in assay [4]; 5.28 z-score in assay [5]; 5.21 z-score in assay [6].
Take “CCGATTAACATCAACGTTTCCCCTGATGTTAATCGGGTCTTGATTCGCTTGACGCTGCTG”: the binding signal was 5.38 z-score in assay [1]; 6.77 z-score in assay [2]; 10.1 z-score in assay [3]; 7.56 z-score in assay [4]; 2.48 z-score in assay [5]; 4.46 z-score in assay [6].
Take “CCGATTAACATCAGGGGAACTCATGATGTTAATCGGGTCTTGATTCGCTTGACGCTGCTG”: the binding signal in assay [1] was 6.56 z-score; in assay [2] it was 6.78 z-score; in assay [3], 7.59 z-score; in assay [4] it was 5.3 z-score; in assay [5], 6.03 z-score; in assay [6], 4.88 z-score.
In the case of “CCGATTAACATCAAATAATTCCCTGATGTTAATCGGGTCTTGATTCGCTTGACGCTGCTG”, the binding signal turned out to be 4.23 z-score in assay [1]; 7.21 z-score in assay [2]; 7.13 z-score in assay [3]; 5.48 z-score in assay [4]; 4.85 z-score in assay [5]; 6.69 z-score in assay [6].
With “CCGATTAACATCAGCCCCCCGTCTGATGTTAATCGGGTCTTGATTCGCTTGACGCTGCTG”, the binding signal in assay [1] turned out to be 3.16 z-score; in assay [2] it was 2.22 z-score; in assay [3] it was 1.71 z-score; in assay [4] it was 3 z-score; in assay [5], 3.83 z-score; in assay [6] it was 3.37 z-score.
As to “CCGATTAACATCAATCCCCCCCATGATGTTAATCGGGTCTTGATTCGCTTGACGCTGCTG”, the binding signal in assay [1] is 7.7 z-score; in assay [2], 5.57 z-score; in assay [3] it was 4.56 z-score; in assay [4], 6.68 z-score; in assay [5], 5.46 z-score; in assay [6], 4.81 z-score.
With “CCGATTAACATCACCCATTCCCCTGATGTTAATCGGGTCTTGATTCGCTTGACGCTGCTG”, the binding signal in assay [1] is 6.25 z-score; in assay [2], 5.53 z-score; in assay [3] it was 7.1 z-score; in assay [4], 5.33 z-score; in assay [5], 2.33 z-score; in assay [6], 4.22 z-score.
Regarding “CCGATTAACATCAGGGGATACCCTGATGTTAATCGGGTCTTGATTCGCTTGACGCTGCTG”, the binding signal was 8.36 z-score in assay [1]; 7.45 z-score in assay [2]; 6.59 z-score in assay [3]; 3.74 z-score in assay [4]; 9.05 z-score in assay [5]; 8.11 z-score in assay [6].
Take “CCGATTAACATCAGGGGAACCTATGATGTTAATCGGGTCTTGATTCGCTTGACGCTGCTG”: the binding signal in assay [1] is 6.11 z-score; in assay [2], 6.27 z-score; in assay [3] it was 7.41 z-score; in assay [4] it was 5.66 z-score; in assay [5], 4.09 z-score; in assay [6] it was 4.46 z-score.
Take “CCGATTAACATCAATTTATCCCCTGATGTTAATCGGGTCTTGATTCGCTTGACGCTGCTG”: the binding signal was 5.26 z-score in assay [1]; 5.83 z-score in assay [2]; 7.39 z-score in assay [3]; 7.11 z-score in assay [4]; 3.35 z-score in assay [5]; 3.84 z-score in assay [6].
Take “CCGATTAACATCACATTTCCCCATGATGTTAATCGGGTCTTGATTCGCTTGACGCTGCTG”: the binding signal in assay [1] came out at 4.9 z-score; in assay [2], 6.14 z-score; in assay [3] it was 8.95 z-score; in assay [4], 7.21 z-score; in assay [5], 2.25 z-score; in assay [6], 3.87 z-score.
Consider “CCGATTAACATCAAAGATTTCCCTGATGTTAATCGGGTCTTGATTCGCTTGACGCTGCTG”, for which the binding signal is 4.23 z-score in assay [1]; 6.33 z-score in assay [2]; 7.19 z-score in assay [3]; 4.84 z-score in assay [4]; 2.9 z-score in assay [5]; 5.13 z-score in assay [6].
For “CCGATTAACATCAGGGGTGGGGATGATGTTAATCGGGTCTTGATTCGCTTGACGCTGCTG”, the binding signal in assay [1] is 4.17 z-score; in assay [2], 3.38 z-score; in assay [3] it was 3.28 z-score; in assay [4], 5.49 z-score; in assay [5], 2.85 z-score; in assay [6], 3.59 z-score.
On to “CCGATTAACATCAAATTCTCCCCTGATGTTAATCGGGTCTTGATTCGCTTGACGCTGCTG”, for which the binding signal in assay [1] amounted to 5.65 z-score; in assay [2], 6.62 z-score; in assay [3], 7.76 z-score; in assay [4] it was 8.72 z-score; in assay [5], 2.37 z-score; in assay [6], 5.21 z-score.
